Data reported in the supplement of paper PMC6089552.
In all, about 3,200 compounds went through this assay and about 300 (9.4%) showed activity. This excerpt belongs to a sample that is enriched for actives.

Test system: A673/TR/shEF
Assay: cell viability (LOESS-normalised, relative to median of negative controls) (log2 ratio); higher = more viable cells (less compound effect), active = hit call of the paper (over 3 MAD below the median)
Conditions: treatment time: 72 h
Summary of the method: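 A673/TR/shEF Ewing sarcoma cells were plated at 1,500 per well in 384-well plates and cultured with or without doxycycline, added 24 h before compounds, to induce EWS-FLI1 shRNA knockdown. Library compounds at two or more concentrations, alongside DMSO controls, were applied for three days. Cell viability was measured by CellTiter-Glo luminescence on an Envision reader. Readings were LOESS-corrected per plate, divided by the median of negative controls and log2-transformed, and hits were wells lying at least three median absolute deviations from the median of all screened wells.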

[1] = 0.25 µM, library screen: screen1, EWS-FLI1 expression: high (no doxycycline)
[2] = 0.25 µM, library screen: screen1, EWS-FLI1 expression: low (doxycycline-induced shRNA knockdown)
[3] = 2.5 µM, library screen: screen1, EWS-FLI1 expression: high (no doxycycline)
[4] = 2.5 µM, library screen: screen1, EWS-FLI1 expression: low (doxycycline-induced shRNA knockdown)
[5] = 0.25 µM, library screen: screen2, EWS-FLI1 expression: high (no doxycycline)
[6] = 0.25 µM, library screen: screen2, EWS-FLI1 expression: low (doxycycline-induced shRNA knockdown)
[7] = 2.5 µM, library screen: screen2, EWS-FLI1 expression: high (no doxycycline)
[8] = 2.5 µM, library screen: screen2, EWS-FLI1 expression: low (doxycycline-induced shRNA knockdown)

Measured: cell viability (log2)

O=c1cc([C@H]2Oc3cc(O)cc(O)c3C[C@H]2O)cc2c([C@H]3Oc4cc(O)cc(O)c4C[C@H]3O)cc(O)c(O)c2c1O
inactive: [1] 0.0869 | [2] 0.0834 | [3] 0.134 | [4] 0.162

C[n+]1cc2c3c(ccc2c2ccc4cc5c(cc4c21)OCO5)OCO3
active: [3] -0.232 | [7] -0.101 | 25 µM, library screen: screen2, EWS-FLI1 expression: high (no doxycycline) -4.23 | 25 µM, library screen: screen2, EWS-FLI1 expression: low (doxycycline-induced shRNA knockdown) -4.28
inactive: 0.025 µM, library screen: screen2, EWS-FLI1 expression: high (no doxycycline) 0.0722 | 0.025 µM, library screen: screen2, EWS-FLI1 expression: low (doxycycline-induced shRNA knockdown) 0.0049 | [1] 0.0872 | [2] 0.0117 | [5] 0.116 | [6] 0.0651 | [4] -0.0123 | [8] -0.0563

COc1ccc(C(=O)C=Cc2ccccc2)cc1
inactive: [1] 0.0817 | [2] 0.0563 | [3] 0.0612 | [4] 0.0356

CC(C)=CC1C(CO)C1(C)C (stereo unspecified)
inactive: [1] 0.105 | [2] 0.00359 | [3] 0.117 | [4] 0.123

CCOC(=O)c1sc(C)c2c(=O)n(C3CCCCC3)cnc12
inactive: [1] 0.0769 | [2] 0.0757 | [3] 0.067 | [4] -0.0142

CC(C)(C)c1ccc(S(=O)(=O)/C=C/C#N)cc1
active: [7] -0.121
inactive: [5] 0.205 | [6] 0.163 | [8] 0.0273

Cc1ccc(S(=O)(=O)/C=C/C#N)cc1
inactive: 0.025 µM, library screen: screen1, EWS-FLI1 expression: high (no doxycycline) 0.231 | 0.025 µM, library screen: screen1, EWS-FLI1 expression: low (doxycycline-induced shRNA knockdown) -0.0315 | [1] 0.131 | [2] 0.0518 | [5] 0.14 | [6] -0.0223 | [4] -0.123 | [8] 0.0315
active: [3] -0.841 | [7] -0.102 | 25 µM, library screen: screen1, EWS-FLI1 expression: high (no doxycycline) -3.58 | 25 µM, library screen: screen1, EWS-FLI1 expression: low (doxycycline-induced shRNA knockdown) -2.12

C[C@@H](Oc1ccccc1)C(=O)N[C@@H]1C(=O)N2[C@@H]1SC(C)(C)[C@@H]2C(=O)O
inactive: [1] 0.0816 | [2] 0.0301 | [3] 0.188 | [4] 0.189

CC1=C[C@@H]2[C@@H](CC1)[C@](C)(O)CC[C@H]2C(C)C
inactive: [1] 0.0888 | [2] 0.0211 | [3] 0.101 | [4] 0.102

C=C1C2CC[C@@]3(C)[C@H](c4ccoc4)OC(=O)C[C@]13O[C@H]1C[C@H](OC(C)=O)C(C)(C)[C@H](CC(=O)OC)[C@@]21C
inactive: [1] 0.122 | [2] 0.0225 | [3] 0.146 | [4] 0.192

Cc1onc(-c2c(Cl)cccc2Cl)c1C(=O)Nc1ccc(Br)cc1F
inactive: [1] 0.112 | [2] 0.103 | [3] 0.116 | [4] 0.0234

O=C(O)/C=C/c1ccc(O)c(O)c1
inactive: [1] 0.082 | [2] -0.0191 | [5] 0.181 | [6] 0.126 | [3] 0.109 | [4] 0.0871 | [7] 0.0522 | [8] 0.0284

O=C(/C=C/c1ccc(O)c(O)c1)O[C@H](Cc1ccc(O)c(O)c1)C(=O)O
inactive: [1] 0.0508 | [2] 0.0752 | [3] 0.0833 | [4] 0.158

O=C(/C=C/c1ccc(O)c(O)c1)OCCc1ccccc1
active: [7] -0.129
inactive: [5] 0.197 | [6] 0.0712 | [8] 0.0968

N[C@@H](CSCSC[C@H](N)C(=O)O)C(=O)O
inactive: [1] 0.0746 | [2] 0.0305 | [3] 0.129 | [4] 0.147

N#Cc1c(-c2ccc(Br)cc2)cc(-c2ccc3c(c2)OCO3)c(C#N)c1N
inactive: [1] 0.0622 | [2] 0.109 | [3] 0.154 | [4] 0.0524

CCCc1occc(=O)c1C=CO
inactive: [1] -0.0143 | [2] 0.0143 | [3] 0.203 | [4] 0.0516

Nc1ccc(S(=O)(=O)Nc2ccccn2)cc1
inactive: [1] 0.0477 | [2] 0.097 | [3] 0.18 | [4] 0.163

Nc1ccc(S(=O)(=O)Nc2ncccn2)cc1
inactive: 0.103 µM, library screen: screen3, EWS-FLI1 expression: high (no doxycycline) 0.169 | 0.103 µM, library screen: screen3, EWS-FLI1 expression: low (doxycycline-induced shRNA knockdown) 0.0541 | [1] 0.0966 | [2] 0.142 | 0.308 µM, library screen: screen3, EWS-FLI1 expression: high (no doxycycline) 0.163 | 0.308 µM, library screen: screen3, EWS-FLI1 expression: low (doxycycline-induced shRNA knockdown) 0.0301 | 0.926 µM, library screen: screen3, EWS-FLI1 expression: high (no doxycycline) 0.117 | 0.926 µM, library screen: screen3, EWS-FLI1 expression: low (doxycycline-induced shRNA knockdown) 0.108 | [3] 0.146 | [4] 0.202 | 2.8 µM, library screen: screen3, EWS-FLI1 expression: high (no doxycycline) 0.14 | 2.8 µM, library screen: screen3, EWS-FLI1 expression: low (doxycycline-induced shRNA knockdown) 0.0823 | 8.3 µM, library screen: screen3, EWS-FLI1 expression: high (no doxycycline) 0.0532 | 8.3 µM, library screen: screen3, EWS-FLI1 expression: low (doxycycline-induced shRNA knockdown) 0.0153 | 25 µM, library screen: screen3, EWS-FLI1 expression: high (no doxycycline) 0.0911 | 25 µM, library screen: screen3, EWS-FLI1 expression: low (doxycycline-induced shRNA knockdown) 0.15

Nc1ccc(S(=O)(=O)Nc2ccnn2-c2ccccc2)cc1
active: [7] -0.179 | [8] -0.12
inactive: [1] 0.0545 | [2] -0.0171 | [5] 0.053 | [6] 0.048 | [3] 0.14 | [4] 0.0403

COC(=O)C[C@H]1C(C)(C)C(=O)[C@@H]2CC3C4=CC(=O)O[C@@H](c5ccoc5)[C@]4(C)CC[C@@H]3[C@@]1(C)C2=O (stereo partly specified)
inactive: [1] 0.00456 | [2] 0.0839 | [3] 0.0543 | [4] 0.0477

COc1ccc2c(c1)O[C@@H]1c3ccc(OC)cc3OC[C@H]21
inactive: [1] 0.0429 | [2] 0.176 | [3] 0.0512 | [4] 0.136

C[C@H]1O[C@@H](O[C@H]2[C@@H](O)C[C@H](O[C@H]3[C@@H](O)C[C@H](O[C@H]4CC[C@@]5(C)[C@H](CC[C@@H]6[C@@H]5C[C@@H](O)[C@]5(C)[C@@H](C7=CC(=O)OC7)CC[C@]65O)C4)O[C@@H]3C)O[C@@H]2C)C[C@H](O)[C@@H]1O
inactive: [1] -0.0229 | [2] -0.153
active: [3] -2.32 | [4] -1.91

C[C@]12CC[C@H](O)C[C@H]1C[C@@H]1OC13C2[C@H](O)C(=O)[C@]1(C)[C@@H](C2=CC(=O)OC2)CC[C@]31O (stereo partly specified)
inactive: [1] 0.026 | [2] -0.0692 | [3] 0.111 | [4] -0.106

C[C@H]1O[C@@H](O[C@H]2[C@@H](O)C[C@H](O[C@H]3[C@@H](O)C[C@H](O[C@H]4CC[C@@]5(C)[C@H](CC[C@@H]6[C@@H]5CC[C@]5(C)[C@@H](C7=CC(=O)OC7)CC[C@]65O)C4)O[C@@H]3C)O[C@@H]2C)C[C@H](O)[C@@H]1O
active: [1] -2.45 | [2] -2.04 | [3] -3.94 | [4] -4.23
